The test system of the assay is ERBB3. Particulars: concentration: 1 μM, replicates: in singlicate; n = 1.
`Cc1ccc(C(=O)Nc2ccc(Nc3ccnc4cc(-c5nccs5)ccc34)cc2O)cc1.Cl` [GW494702]: the “%Inh” value was 21%.

For the compound `CC(C)c1nc(-c2cccc(NS(=O)(=O)c3c(F)cccc3F)c2F)c(-c2ccnc(Nc3ccc(N4CCOCC4)nc3)n2)s1` [GSK2008607], the “%Inh” value was 97.7%.

Consider `Cl.c1ccc(-c2ccc3c(Nc4ccc5[nH]ccc5c4)ccnc3c2)nc1` [GW440138], for which the “%Inh” value was determined as 50%.

As to `Nc1ncc(-c2cccnc2)c2scc(-c3ccc4c(c3)CCN4C(=O)Cc3ccccc3)c12` [GSK683281], the “%Inh” value is reported as 0%.

For the compound `COc1cc(Nc2nccc(-c3c(-c4cccc(NC(=O)c5c(F)cccc5F)c4)nn4ccccc34)n2)cc(OC)c1OC` [GSK323521], the “%Inh” value came to 0%.

On to `CCc1ccc(-c2ccc3c(c2)-c2c(cnn2C)S(=O)(=O)N3C)cc1`, for which the “%Inh” value was 0%.

Turning to `COC(=O)Nc1nc2cc(Oc3ccc(NC(=O)Nc4cc(C(F)(F)F)ccc4F)cn3)ccc2[nH]1.Cl.Cl` [GW681170], the “%Inh” value is on record as 2%.

For the compound `Cc1occc1-c1ncc(OC[C@@H](N)Cc2c[nH]c3ccccc23)cc1-c1ccc2[nH]nc(C)c2c1.O=C(O)C(F)(F)F` [GSK682037], the “%Inh” value worked out at 0%.

For the compound `O=C(Nc1cccc(Oc2ccc3nc(NC(=O)C4CC4)cn3n2)c1)c1ccccc1C(F)(F)F`, the “%Inh” value is 52%.

Turning to `CSc1cccc2c(-c3ccncn3)c(-c3ccc(F)cc3)nn12` [GW514786], the “%Inh” value amounted to 13%.

In the case of `COc1cc(Nc2ncc3c(C)nc(-c4cc5ccccc5[nH]4)n3n2)cc(OC)c1OC` [GW869516], the “%Inh” value was found to be 26%.

For `O=C(Nc1cccc(-c2nn3ccccc3c2-c2ccnc(Nc3cccc(C(F)(F)F)c3)n2)c1)c1c(F)cccc1F` [GSK292658], the “%Inh” value is given as 0%.

Turning to `CNC(=O)c1ccccc1Nc1nc(Nc2ccc(N3CCOCC3)cc2)ncc1Cl.Cl` [GSK1576028], the “%Inh” value amounted to 0%.

As for `Cl.c1ccc(-c2ccc3c(Nc4ccc5[nH]ncc5c4)ccnc3c2)nc1` [GW440137], the “%Inh” value amounted to 35%.

As for `Cl.Cl.NCC(NC(=O)c1cc(-c2ccccc2)c(-c2ccnc3[nH]ccc23)s1)c1ccccc1` (stereo not shown) [GSK1321561], the “%Inh” value was 0%.

Take `COc1cc2c(cc1OCCN1CCNCC1)ncc1c3ccc(C#N)cc3[nH]c21`: the “%Inh” value was 0%.

As for `CCn1c(-c2nonc2N)nc2c(C#CC(C)(C)O)ncc(OCCCCN)c21.O=C(O)C(F)(F)F.O=C(O)C(F)(F)F` [GSK507274], the “%Inh” value is reported as 0%.

As for `COc1cc(Nc2nccc(-c3c(-c4cccc(NC(=O)c5c(F)cccc5F)c4)nn4ncccc34)n2)cc(OC)c1OC` [GSK327238], the “%Inh” value came to 96%.

In the case of `COc1cc(Nc2nccc(N3CCC(NC(=O)Nc4cccc(C(C)=O)c4)C3)n2)cc(OC)c1OC` (stereo not shown) [GSK1379753], the “%Inh” value was found to be 0%.

In the case of `CN(C)S(=O)(=O)c1cc(-c2ccc3nccc(-c4cccc(S(N)(=O)=O)c4)c3c2)cnc1N` [GSK1669921], the “%Inh” value is 0%.

As to `COCCOCCOc1cc2ncc3c4ccc(C#N)cc4[nH]c3c2cc1OC`, the “%Inh” value worked out at 0%.

Consider `Nc1n[nH]c2cnc(-c3ccccc3)cc12` [SB-642124], for which the “%Inh” value was 0%.

Regarding `CN1CCN(CCCNc2nccc(-c3c(-c4ccc(F)cc4)nn4cc(C(F)(F)F)ccc34)n2)CC1` [GW621581], the “%Inh” value is reported as 0%.

Regarding `Nc1ncnc2c1nc(-c1ccccc1)n2-c1ccccc1` [SKF-97293], the “%Inh” value is 43%.

For `Cl.NC(=O)c1cccc(Nc2nccc(Nc3ccc(Oc4c(Cl)cccc4Cl)c(Cl)c3)n2)c1` [GW659009], the “%Inh” value came out at 93.3%.

`Cc1ccc(F)c(C(=O)Nc2cccc(-c3nn4ccccc4c3-c3ccnc(Nc4cccc(F)c4)n3)c2)c1F` [GSK361061]: the “%Inh” value was 25%.

As to `COc1cccc(-c2ccc3c(NC(=O)C4CC4)n[nH]c3n2)c1` [SB-710903], the “%Inh” value was found to be 0%.

In the case of `CC(=O)N1CCN(c2ccc(Nc3nccc(-c4sc(C(C)C)nc4-c4cccc(NS(=O)(=O)c5cccc(Cl)c5)c4)n3)cn2)CC1` [GSK1660437], the “%Inh” value is given as 92%.

On to `C[C@@H]1CC[C@@H](C(=O)Nc2ccccc2)CN1c1cc(-c2ccc3c(N)n[nH]c3c2)nc(N)n1` [GSK2286062], for which the “%Inh” value stood at 0%.

Regarding `Clc1ccc(-c2nn3ncccc3c2-c2ccnc(Nc3ccc4c(c3)OCCO4)n2)cc1` [GW829116], the “%Inh” value is 8%.

Turning to `Cc1ccc(C(=O)N2CC[C@@H](O)C2)cc1-n1c(C)cc(OCc2ccc(F)cc2F)c(Br)c1=O`, the “%Inh” value is 0%.

Turning to `CC(=O)Nc1nc2cnc(Nc3cc(NC(=O)c4cccc(C5(C#N)CC5)c4Cl)ccc3C)nc2s1`, the “%Inh” value came out at 7%.

Turning to `c1ccc(-c2cnc3nccnn23)cc1` [AH20685], the “%Inh” value is 0%.

Turning to `CCn1c(-c2nonc2N)nc2c(C#CC(C)(C)O)nc(OC[C@H](N)c3ccccc3)cc21` [GSK943949], the “%Inh” value is reported as 0%.

With `Cl.Cl.NCC(C(=O)Nc1cc(Br)c(-c2ccnc3[nH]ccc23)s1)c1ccccc1` (stereo not shown) [GSK1269851], the “%Inh” value worked out at 0%.

Consider `COc1cccc(C2=C(Nc3ccc(Cl)c(C(=O)O)c3)C(=O)NC2=O)c1` [SB-390769], for which the “%Inh” value is reported as 5%.

On to `Cc1cccc(Nc2nc(N[C@H]3CCNC3)ncc2C(N)=O)c1.Cl` [GSK2197149], for which the “%Inh” value is on record as 0%.

(Values after publication PMC5540273 (PLoS ONE, 2017).)
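Note: KINOMEscan kinase panel screen.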
